Reference: PubChem BioAssay (EPA / NIEHS)
Active and inactive are the calls of the source. How the source made its calls: active means hit-call score of the fitted dose curve at least 0.9, where 1 is the maximum; inactive means score below 0.9.

Tests used:
[1] = read-out: Vascular cell adhesion molecule 1 (VCAM1), VCAM1 (gene 7412); test: BSK_hDFCGF_VCAM1: BioMAP Diversity Plus: hDFCGF Assay for Vascular cell adhesion molecule 1 (VCAM1) Biomarker Activity (AID 2283065); settings: primary human foreskin fibroblasts; actives raise or lower the signal;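 on AC50: VCAM-1 protein level quantified by ELISA after 24 h chemical exposure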
In short: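 Measured after 24 h chemical treatment of primary human skin fibroblasts, VCAM-1 was detected by ELISA and concentration-response analysed in both directions versus DMSO vehicle.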

[2] = read-out: Plasminogen activator inhibitor-1 (PAI1), SERPINE1 (gene 5054); test: BSK_hDFCGF_PAI1: BioMAP Diversity Plus: hDFCGF Assay for Plasminogen activator inhibitor-1 (PAI1) Biomarker Activity (AID 2283066); settings: primary human foreskin fibroblasts; actives raise or lower the signal
In short: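 ELISA readout of PAI-1 from primary human skin fibroblast cultures, 24 h after compound addition. Gain or loss of signal was fitted bidirectionally against DMSO baseline.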

[3] = read-out: Intercellular Adhesion Molecule 1 (ICAM1), ICAM1 (gene 3383); test: BSK_KF3CT_ICAM1: BioMAP Diversity Plus: KF3CT Assay for Intercellular Adhesion Molecule 1 (ICAM1) Biomarker Activity (AID 2283067); settings: primary human keratinocytes with fibroblasts; actives raise or lower the signal
In short: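 Bidirectional curve fitting against a DMSO baseline was applied to ICAM-1 ELISA signal from primary human skin co-cultures harvested 24 h after treatment, with SRB staining of parallel wells for overt cytotoxicity.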

[4] = read-out: Interferon-gamma inducible Protein 10 (IP10), CXCL10 (gene 3627); test: BSK_KF3CT_IP10: BioMAP Diversity Plus: KF3CT Assay for Interferon-gamma inducible Protein 10 (IP10) Biomarker Activity (AID 2283068); settings: primary human keratinocytes with fibroblasts; actives raise or lower the signal
In short: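 Signal is secreted/surface IP-10 by ELISA in a human primary skin co-culture of keratinocytes and foreskin fibroblasts, taken 24 h post-dosing; DMSO served as negative control.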

[5] = BSK_KF3CT_SRB: Viability Assessment in the BioMAP Diversity Plus: KF3CT Assay (AID 2283069); settings: primary human keratinocytes with fibroblasts;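 further: total protein by sulforhodamine B staining as a cytotoxicity measure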
In short: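 Cytotoxicity was gauged by SRB staining (0.1% SRB, 10% TCA fixation, 560 nm) of parallel cultures at 24 h. The cells were primary human skin keratinocytes co-cultured with fibroblasts, and activity was fitted in both directions against DMSO.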

[6] = read-out: Interleukin-1 alpha (IL1a), IL1A (gene 3552); test: BSK_KF3CT_IL1a: BioMAP Diversity Plus: KF3CT Assay for Interleukin-1 alpha (IL1a) Biomarker Activity (AID 2283070); settings: primary human keratinocytes with fibroblasts; actives raise or lower the signal
In short: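 IL-1a was detected by ELISA 24 h after chemical treatment of a co-culture of human skin keratinocytes and foreskin fibroblasts. Gain or loss of signal was fitted against the DMSO baseline.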

[7] = read-out: TIMP metallopeptidase inhibitor 2 (TIMP2), TIMP2 (gene 7077); test: BSK_KF3CT_TIMP2: BioMAP Diversity Plus: KF3CT Assay for TIMP metallopeptidase inhibitor 2 (TIMP2) Biomarker Activity (AID 2283071); settings: primary human keratinocytes with fibroblasts; actives raise or lower the signal
In short: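 ELISA readout of TIMP-2 in keratinocyte plus foreskin fibroblast co-cultures (human skin primary cells), 24 h post-dose. Gain or loss of signal fitted relative to DMSO.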

[8] = read-out: C-C motif chemokine 2 (Homo sapiens) (UniProt P13500); test: BSK_KF3CT_MCP1: BioMAP Diversity Plus: KF3CT Assay for Monocyte Chemoattractant Protein 1 (MCP1/CCL2) Biomarker Activity (AID 2283073); settings: primary human keratinocytes with fibroblasts; actives raise or lower the signal
In short: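 Biomarker MCP-1 is measured by ELISA in primary human keratinocytes co-cultured with foreskin fibroblasts, 24 h after chemical treatment; DMSO serves as the negative control and activity baseline.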

[9] = read-out: Matrix Metallopeptidase 9 (MMP9), MMP9 (gene 4318); test: BSK_KF3CT_MMP9: BioMAP Diversity Plus: KF3CT Assay for Matrix Metallopeptidase 9 (MMP9) Biomarker Activity (AID 2283074); settings: primary human keratinocytes with fibroblasts; actives raise or lower the signal
In short: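 MMP-9 quantified by ELISA after 24 h chemical treatment of primary human skin keratinocyte/fibroblast co-cultures; gain or loss fitted against DMSO, with parallel SRB staining (0.1% SRB, 560 nm) for overt cytotoxicity.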

[10] = read-out: urokinase plasminogen activator (uPA), PLAU (gene 5328); test: BSK_KF3CT_uPA: BioMAP Diversity Plus: KF3CT Assay for urokinase plasminogen activator (uPA) Biomarker Activity (AID 2283075); settings: primary human keratinocytes with fibroblasts; actives raise or lower the signal
In short: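 ELISA read-out of uPA 24 h after dosing human skin keratinocytes co-cultured with foreskin fibroblasts. Signal change fitted both ways relative to DMSO; sulforhodamine B on parallel cultures marks overt cytotoxicity.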

CD40, CD40 (gene 958) = test: BSK_LPS_CD40: BioMAP Diversity Plus: LPS Assay for CD40 Biomarker Activity (AID 2283076); settings: primary human HUVEC with PBMC; actives raise or lower the signal
In short: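 Using a multiplexed primary human co-culture (umbilical vein endothelium plus PBMC), CD40 was read by ELISA 24 h after dosing, with cytotoxicity tracked by sulforhodamine B staining of parallel cultures and activity fitted bidirectionally versus DMSO.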

[11] = read-out: E-selectin (Homo sapiens) (UniProt P16581); test: BSK_LPS_Eselectin: BioMAP Diversity Plus: LPS Assay for Eselectin Biomarker Activity (AID 2283077); settings: primary human HUVEC with PBMC; actives raise or lower the signal
In short: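 Dose chemical onto LPS-driven HUVEC/PBMC co-culture; after 24 h, run ELISA for E-selectin; fit up- and down-going responses relative to DMSO control.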

[12] = read-out: Interleukin-8 (IL8), CXCL8 (gene 3576); test: BSK_LPS_IL8: BioMAP Diversity Plus: LPS Assay for Interleukin-8 (IL8) Biomarker Activity (AID 2283078); settings: primary human HUVEC with PBMC; actives raise or lower the signal
In short: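 In this LPS system, chemical-treated human umbilical vein endothelium/PBMC co-cultures were harvested at 24 h for IL-8 ELISA.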

[13] = BSK_LPS_SRB: Viability Assessment in the BioMAP Diversity Plus: LPS Assay (AID 2283079); settings: primary human HUVEC with PBMC;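 further: total protein by sulforhodamine B absorbance as a cytotoxicity measure; measured one day after compound addition; fitted in both directions against DMSO so loss or gain of signal counts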
In short: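 Cytotoxicity endpoint in human endothelial–PBMC co-culture: 24 h exposure, then SRB (0.1%) staining, 560 nm read.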

[14] = read-out: Interleukin-1 alpha (IL1a), IL1A (gene 3552); test: BSK_LPS_IL1a: BioMAP Diversity Plus: LPS Assay for Interleukin-1 alpha (IL1a) Biomarker Activity (AID 2283080); settings: primary human HUVEC with PBMC; actives raise or lower the signal
In short: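 Primary human HUVEC and PBMC co-culture stimulated with LPS is dosed and harvested at 24 h. Both increases and decreases in ELISA-measured IL-1a are scored relative to DMSO.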

[15] = read-out: Monocyte Chemoattractant Protein-1 (MCP1), CCL2 (gene 6347); test: BSK_LPS_MCP1: BioMAP Diversity Plus: LPS Assay for Monocyte Chemoattractant Protein-1 (MCP1) Biomarker Activity (AID 2283081); settings: primary human HUVEC with PBMC; actives raise or lower the signal;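 on AC50: secreted MCP-1 protein quantified by ELISA in culture supernatant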
In short: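 Values derive from bidirectional fitting against DMSO of ELISA-measured MCP-1 in a human primary endothelial and mononuclear cell co-culture, 24 h after chemical addition under LPS activation.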

[16] = read-out: Macrophage colony-stimulating factor (MCSF), CSF1 (gene 1435); test: BSK_LPS_MCSF: BioMAP Diversity Plus: LPS Assay for Macrophage colony-stimulating factor (MCSF) Biomarker Activity (AID 2283083); settings: primary human HUVEC with PBMC; actives raise or lower the signal
In short: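 Bidirectional fit versus DMSO of ELISA-measured M-CSF in co-cultured human umbilical vein endothelial cells and PBMC, sampled 24 h after dosing.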

[17] = read-out: Tissue Factor, F3 (gene 2152); test: BSK_LPS_TissueFactor: BioMAP Diversity Plus: LPS Assay for Tissue Factor Biomarker Activity (AID 2283084); settings: primary human HUVEC with PBMC; actives raise or lower the signal
In short: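 Read-out: CD142 ELISA, 24 h. System: LPS-driven human endothelial/PBMC co-culture. Analysis: up- or down-signal fitted against DMSO.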

[18] = read-out: Transforming growth factor beta 1 (TGFb1), TGFB1 (gene 7040); test: BSK_KF3CT_TGFb1: BioMAP Diversity Plus: KF3CT Assay for Transforming growth factor beta 1 (TGFb1) Biomarker Activity (AID 2283072); settings: primary human keratinocytes with fibroblasts; actives raise or lower the signal
In short: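 Read-out: ELISA for TGF-b1 in keratinocyte/foreskin fibroblast human skin co-culture, 24 h after dosing; bidirectional curve fit vs DMSO baseline; gain or loss of signal scored.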

[19] = BSK_LPS_PGE2: BioMAP Diversity Plus: LPS Assay for Prostaglandin E2 (PGE2) Biomarker Activity (AID 2283082); settings: primary human HUVEC with PBMC; actives raise or lower the signal
In short: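 ELISA read-out of PGE2 from human umbilical vein endothelial cells co-cultured with peripheral blood mononuclear cells under LPS, 24 h post-dose. Gain or loss of signal scored relative to DMSO baseline.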

Measured: AC50

Chain of E-selectin (Homo sapiens) (P16581 whole entry, looked up): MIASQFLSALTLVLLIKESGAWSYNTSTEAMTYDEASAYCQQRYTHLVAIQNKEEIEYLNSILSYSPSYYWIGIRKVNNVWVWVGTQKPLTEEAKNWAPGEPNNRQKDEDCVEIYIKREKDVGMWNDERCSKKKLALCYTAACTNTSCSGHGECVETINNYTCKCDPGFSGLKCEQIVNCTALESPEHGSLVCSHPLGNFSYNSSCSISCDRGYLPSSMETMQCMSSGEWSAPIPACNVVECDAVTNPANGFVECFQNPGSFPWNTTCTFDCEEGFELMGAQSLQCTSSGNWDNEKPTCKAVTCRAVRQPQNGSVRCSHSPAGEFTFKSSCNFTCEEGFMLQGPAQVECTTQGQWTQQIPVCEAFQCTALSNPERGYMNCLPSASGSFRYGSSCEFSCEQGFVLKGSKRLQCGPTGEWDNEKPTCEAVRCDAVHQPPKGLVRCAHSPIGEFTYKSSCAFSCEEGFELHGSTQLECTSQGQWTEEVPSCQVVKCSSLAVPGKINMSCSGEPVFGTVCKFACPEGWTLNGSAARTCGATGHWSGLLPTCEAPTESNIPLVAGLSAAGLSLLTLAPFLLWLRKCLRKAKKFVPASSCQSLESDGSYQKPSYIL

COC(=O)Cc1ccccc1
inactive: [1] | [2] | [3] | [4] | [5] | [6] | [7] | [8] | [9] | [10] | CD40, CD40 (gene 958) | [11] | [12] | [13] | [14] | [15] | [16] | [17]

ClC(Cl)=C(Cl)C(Cl)=C(Cl)Cl
active: [2] 0.435 µM | [3] 32.4 µM | [4] 36.3 µM | [5] 34.1 µM | [6] 20 µM | [7] 26.9 µM | [18] 29.2 µM | [8] 20 µM | CD40, CD40 (gene 958) 31.4 µM | [13] 3.97 µM | [14] 31 µM | [16] 32.1 µM | [17] 33.2 µM
inactive: [1] | [10] | [15]

C=C(C)C(=O)[O][Sn]([CH2]CCC)([CH2]CCC)[CH2]CCC
active: [1] 0.148 µM | [2] 0.254 µM | [3] 0.354 µM | [4] 0.181 µM | [5] 0.282 µM | [6] 0.148 µM | [7] 0.148 µM | [18] 0.148 µM | [10] 0.148 µM | CD40, CD40 (gene 958) 0.148 µM | [12] 0.38 µM | [13] 0.148 µM | [14] 0.148 µM | [15] 0.331 µM | [16] 0.148 µM | [17] 0.148 µM
inactive: [19]

Nc1cccc2ccccc12
active: [1] 25.9 µM | [2] 20 µM | [17] 9.83 µM
inactive: [3] | [4] | [5] | [6] | [7] | [18] | [10] | CD40, CD40 (gene 958) | [12] | [13] | [14] | [15] | [19] | [16]

CCOP(=S)(OCC)Oc1ccc(S(C)=O)cc1 (stereo not drawn)
inactive: [1] | [2] | [3] | [4] | [5] | [6] | [7] | [18] | [8] | [10] | CD40, CD40 (gene 958) | [13] | [14] | [15] | [19] | [16] | [17]

O=C(O)C(Cl)(Cl)Cl
inactive: [1] | [2] | [3] | [4] | [5] | [6] | [7] | [18] | [8] | [10] | CD40, CD40 (gene 958) | [13] | [14] | [15] | [16] | [17]

CCCCCCCCc1ccc(O)cc1
active: [1] 27.9 µM | [2] 14 µM | [3] 31.2 µM | [4] 29.5 µM | [5] 27.7 µM | [6] 25 µM | [7] 30 µM | [18] 22.4 µM | [10] 31.6 µM | CD40, CD40 (gene 958) 31.5 µM | [11] 37.8 µM | [12] 36.5 µM | [13] 34.1 µM | [14] 31 µM | [15] 37.4 µM | [16] 30.8 µM | [17] 38.1 µM
